This note sets out measurements from PubChem BioAssay (Tox21).

Each structure is given as a SMILES string. Values joined by “and” are separate entries in the source; they are usually repeats but may differ in a detail not shown here. Equal entries are not always repeated. Inconclusive results are not listed. The source holds several records for some structures; these can differ, active in one and inactive in another. Active and inactive are the calls of the source. Calls come from the whole dose curve; as a rule, active = well fitted curve in the direction sought with a large enough effect in the repeat runs; inconclusive = weak or mixed curves; inactive = no such curve, though single readings can be large; an effect the other way counts as inactive or inconclusive.

Assay [1] is described as follows: A CellTox Green Cytotoxicity Assay to monitor cytotoxicity in HEK293 cells - 40 hour (AID 1224871). Note: nearly all actives have a fitted effect of over 45% in size. Note: potency is the fitted concentration of half-maximal effect. A digest of the protocol:
(§1)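 Cytotoxicity was tracked continuously in HEK293 cells by a DNA-binding dye excluded from viable cells. Compounds were transferred in DMSO 5 h after seeding; fluorescence was recorded at intervals up to 40 h.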

Assay [2] is described as follows: qHTS RealTime-Glo MT Cell Viability Assay in HEK293 cells - 16 hour (AID 1224872). Note: nearly all actives have a fitted effect of over 50% in size. Note: potency is the fitted concentration of half-maximal effect. A digest of the protocol: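 HEK293 cells seeded with NanoLuc/prosubstrate reagent, rested 5 h at 37 C, then dosed and kept at 37 C up to 40 h. Nonlytic real-time luminescence from viable cells read at 0, 8, 16, 24, 32 and 40 h.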
A short description of assay [3]: qHTS RealTime-Glo MT Cell Viability Assay in HepG2 cells - 8 hour (AID 1224873). Note: nearly all actives have a fitted effect of over 55% in size. A digest of the protocol: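 Real-time viability: cells seeded at 600 per well together with NanoLuc and cell-permeant prosubstrate, compounds added after 5 h incubation. Luminescence tracked at 0, 8, 16, 24, 32 and 40 h of exposure.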
The nature of assay [4]: qHTS RealTime-Glo MT Cell Viability Assay in HEK293 cells - 40 hour (AID 1224874). Note: nearly all actives have a fitted effect of over 50% in size. Note: potency is the fitted concentration of half-maximal effect. As to conditions: RealTime-Glo luminescence; max response: stronger effect = lower value. A digest of the protocol: (§2)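 Nonlytic bioluminescent viability monitoring. HEK293 at 600 cells/well with reagent; 5 h settle; compound transfer by pintool; plates held at 37 C and read at set time points.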
Assay [5] can be described thus: A CellTox Green Cytotoxicity Assay to monitor cytotoxicity in HEK293 cells - 24 hour (AID 1224875). Note: series mostly up to about 77 µM; nearly all actives have a fitted effect of over 45% in size. Summed up:
as §1

The nature of assay [6]: A CellTox Green Cytotoxicity Assay to monitor cytotoxicity in HepG2 cells - 16 hour (AID 1224876). Note: nearly all actives have a fitted effect of over 45% in size. Note: potency is the fitted concentration of half-maximal effect. Summed up:
(§3)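 Real-time, homogeneous cytotoxicity readout: dead-cell DNA staining by CellTox Green in HepG2 monolayers, fluorescence measured at timed intervals up to 40 h of continuous compound exposure.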

Assay [7] can be described thus: qHTS RealTime-Glo MT Cell Viability Assay in HepG2 cells - 32 hour (AID 1224877). Note: nearly all actives have a fitted effect of over 55% in size. Note: potency is the fitted concentration of half-maximal effect. Summed up:
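HepG2 cells (600/well) were dispensed with RealTime-Glo reagents, incubated 5 h at 37 °C, then treated with compounds in DMSO for up to 40 h. Nonlytic NanoLuc luminescence reflecting viable cells was read at each stated time point.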

Assay [8] in a line: A CellTox Green Cytotoxicity Assay to monitor cytotoxicity in HepG2 cells - 24 hour (AID 1224878). Note: nearly all actives have a fitted effect of over 45% in size. Summed up:
as §3

Assay [9] is described as follows: A CellTox Green Cytotoxicity Assay to monitor cytotoxicity in HepG2 cells - 40 hour (AID 1224879). Note: nearly all actives have a fitted effect of over 40% in size. Note: potency is the fitted concentration of half-maximal effect. A digest of the protocol:
as §3

Assay [10] in a line: qHTS RealTime-Glo MT Cell Viability Assay in HEK293 cells - 0 hour (AID 1224880). Summed up:
as §2
% is set by controls: 0 for no effect and ±100 for the full control effect.

Turning to `CCNCC`, the Potency entry in assay [1], in assay [2], in assay [3], in assay [5], in [6] and in assay [7] was “inactive” each time. Further, the Potency entry in [8], in [9] and in assay [10] was “inactive” each time. The max response in assay [4] was -0.119% (inactive) and -1.58% (inactive).
As for `C[N+](C)(C)C`, the Potency result in [1], in [2], in assay [3], in assay [5], in assay [6] and in [7] was “inactive” in each case. Moreover, the Potency entry in assay [8], in assay [9] and in assay [10] was “inactive” each time. Moreover, the max response in [4] is 4.13% (inactive) and -0.266% (inactive).
Take `NC(=O)CN1CCCC1=O`: the Potency result in [1], in assay [2], in assay [3], in assay [5], in assay [6] and in assay [7] was “inactive” in each case. In addition, the Potency entry in assay [8], in assay [9] and in assay [10] was “inactive” each time. The max response in assay [4] is 3.12% (inactive) and 0.0955% (inactive).
Consider `CN(C)P(=O)(N(C)C)N(C)C`, for which the Potency entry in assay [1], in assay [2], in [3], in assay [5], in assay [6] and in [7] was “inactive” each time. The Potency entry in [8], in assay [9] and in [10] was “inactive” each time. Further, the max response in assay [4] is 3.42% (inactive) and 6.93% (inactive).
On to `CCN(CC)C(=O)C(C)Oc1cccc2ccccc12` (stereo not drawn), for which the Potency entry in [1], in assay [2], in assay [3], in assay [5], in [6] and in assay [7] was “inactive” each time. In addition, the Potency entry in assay [8], in [9] and in assay [10] was “inactive” throughout. Moreover, the max response in [4] was -27.1% (inactive) and -29.7% (inactive).
For `CS(=O)(=O)NC(=O)c1cc(Oc2ccc(C(F)(F)F)cc2Cl)ccc1[N+](=O)[O-]`, the Potency result in assay [1], in assay [2], in [3], in assay [5], in assay [6] and in [7] was “inactive” each time. In addition, the Potency entry in assay [8], in assay [9] and in assay [10] was “inactive” in each case. In addition, in assay [4], the max response is 9.57% (inactive) and 9.32% (inactive).
On to `CC1=C(C(=O)Nc2ccccc2)SCCO1`, for which the Potency entry in assay [1], in [2], in [3], in assay [5], in assay [6] and in [7] was “inactive” each time. Moreover, the Potency entry in assay [8], in assay [9] and in [10] was “inactive” in each case. Further, the max response in assay [4] was -20.6% (inactive) and -17.9% (inactive).
Turning to `CN(C)c1ccccc1`, the Potency result in [1], in assay [2], in assay [3], in assay [5], in assay [6] and in assay [7] was “inactive” throughout. Also, the Potency result in [8], in assay [9] and in assay [10] was “inactive” throughout. Besides, in assay [4], the max response is 0.0564% (inactive) and 11.3% (inactive).
With `C[N+](C)(C)CC(=O)O`, the Potency result in assay [1], in assay [2], in assay [3], in assay [5], in assay [6] and in [7] was “inactive” in each case. For the same compound, the Potency result in assay [8], in assay [9] and in [10] was “inactive” throughout. Moreover, in assay [4], the max response is 5.5% (inactive) and 7.98% (inactive).
As for `CCOP(=O)(O)OCC` (tested in a mixture with another compound), the Potency entry in assay [1] is “inactive and 24.3 µM (active)”; in assay [2], “inactive and 24.3 µM (active)”; in assay [4] it was 2.43 µM (active); in assay [6], “inactive and 43.3 µM (active)”; in assay [7] it was “inactive and 48.6 µM (active)”; in [9], “inactive and 34.4 µM (active)”. The Potency result in assay [3] and in [10] was “inactive” throughout. In addition, the max response in assay [4] was 4.04% (inactive).
With `Nc1ncn[nH]1`, the Potency result in assay [1], in assay [2], in [3], in assay [5], in [6] and in assay [7] was “inactive” throughout. For the same compound, the Potency entry in assay [8], in [9] and in assay [10] was “inactive” each time. In addition, the max response in assay [4] was -0.91% (inactive) and 1.15% (inactive).
On to `CCC(=O)Nc1ccc(Cl)c(Cl)c1`, for which the Potency result in assay [1], in assay [3], in assay [5], in [6], in [7] and in assay [9] was “inactive” in each case. Also, in assay [10], the Potency entry is “inactive”. The Potency in [2] is 44.5 µM (active); in assay [4], 22.3 µM (active) and 43.6 µM (active).
Regarding `OCCOCCO`, the Potency result in assay [1], in assay [2], in [3], in assay [5], in [6] and in assay [7] was “inactive” in each case. For the same compound, the Potency entry in [9] and in [10] was “inactive” throughout. In addition, in [4], the max response is -1.92% (inactive) and 3.49% (inactive).
Consider `CC(C)Nc1nc(Cl)nc(NC(C)C)n1`, for which the Potency result in assay [1], in [2], in assay [3], in assay [5], in [6] and in [7] was “inactive” each time. Further, the Potency entry in assay [9] and in assay [10] was “inactive” each time. Besides, the max response in assay [4] is -12.4% (inactive) and -17.3% (inactive).
Turning to `c1ccc2c(c1)Nc1ccccc1S2`, the Potency result in assay [1], in assay [3], in assay [5], in assay [6], in assay [7] and in assay [9] was “inactive” in each case. The Potency was 6.92 µM (active) and 12 µM (active) in assay [2]; 14.3 µM (active) and 13.4 µM (active) in assay [4].
With `N#CC(c1ccccc1)c1ccccc1`, the Potency result in [1], in assay [2], in assay [3], in assay [5], in assay [6] and in [7] was “inactive” in each case. Further, the Potency result in assay [9] and in assay [10] was “inactive” throughout. For the same compound, the max response in [4] was -11% (inactive).
Consider `O=P(OCCCl)(OCCCl)OCCCl`, for which the Potency entry in assay [1], in [2], in assay [3], in assay [5], in [6] and in assay [7] was “inactive” throughout. Further, the Potency entry in assay [8], in [9] and in [10] was “inactive” throughout. The max response in assay [4] is -9.18% (inactive) and -11.6% (inactive).
`CC(C)(C#N)N=NC(C)(C)C#N`: the Potency entry in [1], in assay [2], in assay [3], in [5], in assay [6] and in assay [7] was “inactive” in each case. For the same compound, the Potency result in [8], in assay [9] and in assay [10] was “inactive” each time. Also, the max response in [4] is 5.82% (inactive) and -2% (inactive).
